aSyn UTR act – Activators working through SNCA 5'UTR binding (MLPCN); alpha-synuclein 5'UTR reporter, activators screen; activity score, % (tested at 7.5 µM), hits read low; 7.1% of 300,000 active; AID 1814; in the data active = activity score below about -60%
Each line names hits and unclear results; the compound was inactive in the other large screens. Not all results are given here.

Oc1ccc(/C=N/Nc2ccnc3cc(Cl)ccc23)c(O)c1	aSyn UTR act -227
CCn1nccc1C(=O)Nc1ccc(C(=O)OC(C)C)cc1	aSyn UTR act -163
CCS(=O)(=O)c1ccc2oc(Nc3ccccc3Br)nc2c1	aSyn UTR act -108.4
Cc1nn(Cc2ccccc2)c(Cl)c1C(=O)NCCc1ccccc1	aSyn UTR act -135
Cn1cc(/C=N\NC(=O)c2cccs2)c2ccccc21	aSyn UTR act -280
COc1ccccc1N1CCN(S(=O)(=O)CCNC(=O)c2cc(OC)c(OC)c(OC)c2)CC1	none
Cc1cccc(-c2nc(C#N)c(NCC3CCCO3)o2)c1 (configuration not stated)	aSyn UTR act -112
Nc1c(C(=O)Nc2ccccc2)sc2ncc([N+](=O)[O-])cc12	aSyn UTR act -63
COc1cccc(/C=C2\SC(N3CCCC(C)C3)=NC2=O)c1OC (configuration not stated)	aSyn UTR act -100
Cc1ccc(NC(=S)NNC(=S)Nc2ccc(C)cc2C)cc1	none
Oc1ccccc1CNc1ccc(OC(F)(F)F)cc1	aSyn UTR act -72
C=CCSc1nncn1/N=C/c1ccc(OC)cc1	aSyn UTR act -98.6
CCc1ccc2c(c1)[C@]1(C(=O)N2)[C@@H]2C(=O)N(Cc3ccccc3)C(=O)[C@@H]2[C@@H]2CCCN21	aSyn UTR act -77.8
Cc1cccc(NC(=O)c2ccc(N3CCOCC3)c([N+](=O)[O-])c2)n1	aSyn UTR act -115
O=C(Nc1ccc(-c2nnco2)cc1)c1ccccc1	aSyn UTR act -78.3
CC(C)(C)c1ccc(C(=O)Nc2cccnc2)cc1	aSyn UTR act -91
Cc1nn(C)cc1/C=N/NC(=S)Nc1ccccc1	aSyn UTR act -137
O=c1[nH]c(N/N=C\c2ccc(F)cc2)nc2ccccc12	aSyn UTR act -149.9
COc1cc(SC)ccc1C(=O)Nc1ccc(C)cc1	aSyn UTR act -142
C/C(=C\C(=S)Nc1ccccc1)Nc1ccc2ccccc2c1	aSyn UTR act -94
Cc1ccc(NC(=S)Nc2ccccn2)c(C)c1	aSyn UTR act -147
CCCSc1ccc2nc(-c3ccccc3)cn2c1	none
CC(C)C(=O)N1CCN(c2nc3ccc(Cl)cc3s2)CC1	aSyn UTR act -140
O=C(COc1ccccc1[N+](=O)[O-])N/N=C/c1cccc(OC(=O)c2ccc3c(c2)OCO3)c1	aSyn UTR act -157
CC(=O)Oc1ccccc1/C=C/c1nc2ccccc2c(=O)o1	none
COc1cc(SC)ccc1C(=O)Nc1ncc(Cl)cc1Cl	aSyn UTR act -91
O=C(NCC1CCCO1)c1cc(-c2ccccc2)on1 (configuration not stated)	aSyn UTR act -362.2
CCc1sc(C(=O)Nc2ccc3c(c2)OCCO3)cc1Br	aSyn UTR act -193
O=C1c2ccccc2NC(c2ccc(O)cc2)N1c1ccccc1 (configuration not stated)	aSyn UTR act -63.8
Cc1c(Cl)cccc1N=c1c([N+](=O)[O-])nn(-c2ccccc2)n1O	aSyn UTR act -141
Cc1nc(-c2ccc([N+](=O)[O-])cc2)nc2[nH]ccc(=O)c12	aSyn UTR act -202
COc1ccc(C(=O)Nc2ccc(OC)c(OC)c2)cc1	aSyn UTR act -97.6
CC(=O)c1ccc(Oc2ncnc3sccc23)cc1	aSyn UTR act -148
CC(C)c1ccc2nc(N)sc2c1	aSyn UTR act -107
COc1ccc(-c2cc(C(=O)Nc3ccc(C(N)=O)cc3)c3ccccc3n2)cc1	aSyn UTR act -119
CNc1nnc(-c2cccc(N(C)C)c2)s1	aSyn UTR act -94.2
O=C(Nc1csc(Cl)c1)c1ccccc1	aSyn UTR act -160.6
CCCCn1cnc2c(sc3nc4c(cc32)CSC(C)(C)C4)c1=O	aSyn UTR act -104.2
COc1ccc(NC(=S)NNc2ccc(C(=O)O)cc2)cc1	aSyn UTR act -107.1
O=C(NC(=S)Nc1ccc(CN2CCCCC2)cc1)c1cc2ccccc2o1	aSyn UTR act -68.5
CCCOc1ccc(C(=O)Nc2ccccc2[N+](=O)[O-])cc1	aSyn UTR act -401.4
Cc1cccn2c(=O)c3cc(C(=O)NC4CCCC4)n(C)c3nc12	aSyn UTR act -93
CCC(C)NC(=O)c1cc2cc3ccc(OC)cc3nc2s1 (configuration not stated)	aSyn UTR act -130.7
O=C(CSc1ccc(Cl)cc1)N1CCOCC1	aSyn UTR act -69
COC(=O)c1ccccc1NC(=O)c1cc2ccccc2o1	aSyn UTR act -79
COc1ccc2oc(=N)c(C(=O)Nc3ccc(F)cc3)cc2c1	aSyn UTR act -97.0

Bioassay records from PubChem BioAssay.
